Sampled rows, rich in hits. Any-hit rate of the full collection: about 6.6%.
HT1080 IDH1KD tx: qHTS for induction of synthetic lethality in tumor cells producing 2HG: qHTS for the HT-1080-IDH1KD cell line. HT-1080 IDH1 knockdown viability, ATP luminescence, 48 h. Potency, µM (series often up to 46.1 µM), without a hit: at the top dose activity, negative = toxicity, most hits filed as cytotoxic. actives 2% (n = 360,000). AID 686971, 2013;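 further: 0% = DMSO wells and -100% = cell-free medium wells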
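CellTiter-Glo luminescence after 48 h compound exposure at 37 degrees C of IDH1-knockdown HT-1080 cells in 5% FBS RPMI. %Activity scaled between DMSO wells and cell-free media wells, with curves fitted and assigned curve classes.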
KB-3-1 tox: qHTS assay for MDR1-selective chemotherapeutics: Primary screen using the parental adenocarcinoma cell KB-3-1 | actives 1.4% (n = 400,000) | Potency, µM (top dose mostly 46.1 µM), actives largely listed as cytotoxic | KB-3-1 viability, CellTiter-Glo ATP luminescence, 72 h; further: on the % scale 0 is the no-effect control and ±100 the full control effect; nearly all actives have a fitted effect of over 60% in size
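Viability of parental KB-3-1 cells, measured by CellTiter-Glo luminescence, followed a 72 h incubation at 37 °C with pinned compounds in phenol-red-free DMEM containing 10% FBS.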
TGFb inhibitor: qHTS for Inhibitors of TGF-b. HepG2 CAGA-GFP TGF-b/SMAD3 reporter, GFP fluorescence, 18 h; TGF-beta stimulated, 500 pg/mL final. Potency, µM (titrated, usually from 46.1 µM), for inactives: at the top dose activity, negative = inhibition, most hits filed as inhibitors. actives 1.2% (n = 410,000); further: on the % scale 0 is the no-effect control and ±100 the full control effect; nearly all actives have a fitted effect of over 65% in size
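Inhibition was scored as loss of TGF-beta-induced (500 pg/mL final, 18 hours, 37 degrees C) GFP in HEPG2 cells carrying a CAGA-GFP reporter, in DMEM with 1% FBS. Well GFP was summed per cell; Activity was normalised to unstimulated and stimulated DMSO wells, then concentration-response fitting.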
HT1080NT lethal: qHTS for induction of synthetic lethality in tumor cells producing 2HG: qHTS for the HT-1080-NT fibrosarcoma cell line; HT-1080-NT fibrosarcoma viability, CellTiter-Glo ATP luminescence, 48 h; Potency, µM (titrated, usually from 46.1 µM), for the others: top-dose activity, negative = less viability, actives largely listed as cytotoxic; actives 1.6% (n = 360,000); AID 686970, 2013;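 further: NT is the 2HG producing partner of a matched IDH1 knockdown line; 0% = DMSO-treated cells and -100% = media-only wells without cells; nearly all actives have a fitted effect of over 55% in size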
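750 cells/well, RPMI + 5% FBS; 2 h settle, compound pin-transfer, 48 h at 37 degrees C. CellTiter-Glo 10 min RT, luminescence. Normalized to DMSO and media-only wells.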
KB-V1 cytotox: qHTS assay for MDR1-selective chemotherapeutics: Primary screen using the drug-selected MDR subline cells KB-V1; KB-V1 MDR cells viability, CellTiter-Glo, 72 h; Potency, µM (titrated, usually from 46.1 µM), usual class: cytotoxic; actives 3.4% (n = 400,000); AID 1347076, 2019; further: on the % scale 0 is the no-effect control and ±100 the full control effect; nearly all actives have a fitted effect of over 60% in size
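Cytotoxicity toward P-gp-expressing KB-V1 cells was determined as loss of CellTiter-Glo luminescence after 72 h at 37 degrees C. Compounds were tested in quantitative HTS format across a concentration range, with curves fitted to normalized data.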
HepG2 viability: qHTS for Inhibitors of TGF-b: Cytotox Counterscreen. HepG2 CAGA-GFP viability, ATP luminescence, 18 h. Potency, µM (top dose mostly 46.1 µM), without a hit: top-dose activity change, negative = cytotoxicity, hits mostly cytotoxic. actives 0.76% (n = 410,000). AID 588856, 2011
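CellTiter-Glo luminescence gave cytotoxicity after 18 hours at 37 degrees C. The cells were HepG2 CAGA-GFP in 1% FBS DMEM, stimulated with 500 pg/mL TGF-beta after compound addition. %Activity was normalised to no-cell wells (complete cell-killing) and DMSO (no toxicity), and curves were fitted and classified.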
Starred values were filed as active, the others as inactive; i = inactive; ? = inconclusive; / = not tested or not shown; [ ] = remark or other dose. The call rests on the fitted dose curve; in most records, active means well fitted curve in the direction sought with a large enough effect; inconclusive means small, poorly fitted or top-dose-only effect, or another doubt; inactive means no such curve, though single readings can be large; an effect the other way counts as inactive or inconclusive. Potency means the concentration at half of the fitted maximal effect.

SMILES | HT1080 IDH1KD tx | KB-3-1 tox | TGFb inhibitor | HT1080NT lethal | KB-V1 cytotox | HepG2 viability
CCN(CC)S(=O)(=O)c1ccc(NC(=O)C2c3ccccc3Oc3ccccc32)cc1 | -20% | i | -13% | -17% | 18µM* | -10%
CCC(C)(C)n1nnnc1CN1CCC(NC(=O)c2ccc(Br)cc2)CC1 | 1% | i | -16% | 2% | i | 7%
CN(C)N1C(N)=C(C#N)C(c2ccccc2)C2=C1CC(C)(C)CC2=O (stereo not given) | 20% | i | -8% | 7% | i | -7%
N#C/C(=C/c1cccc(C(F)(F)F)c1)c1nc(CCN2C(=O)c3ccccc3C2=O)cs1 | 8% | i | ? | 14% | 21µM* | 8%
COc1cc(C2NC(=O)N(C)C3=C2C(=O)N(c2ccccc2)C3)ccc1O (stereo not given) | / | i | -11% | / | i | -32%
CC(C)(C)CC(=O)NCC(c1ccc2c(c1)OCO2)N1CCOCC1 (stereo not given) | / | i | -9% | / | ? | -3%
O=S1(=O)N=C(Oc2ccccc2Br)c2ccccc21 | / | i | / | / | i | /
COc1ccc(-c2nc(-c3ccc(NC(=O)c4ccncc4)cc3)no2)cc1OC | -4% | ? | -11% | -3% | 10µM* | -17%
CC(C)(C)C(=O)Cn1c(=O)n(CCCCCC(=O)NCc2ccccc2Cl)c(=O)c2sccc21 | / | / | -26% | / | / | -24%
O=C(N/N=C/c1cn[nH]c1-c1ccc(Cl)cc1)c1ccc([N+](=O)[O-])cc1 | -2% | i | -13% | 1% | i | 8%
O=C(Nc1ccccc1C(=O)N/N=C/c1ccncc1)c1ccccc1 | 9.2µM* | ? | 4% | 21µM* | i | 5µM*
COc1cccc(Nc2nc3cc(C)ccc3nc2NS(=O)(=O)c2ccc(Cl)cc2)c1 | / | ? | 7.9µM* | / | 15µM* | -36%
CCCOc1ccc(-c2cccc(NS(=O)(=O)c3ccc(CC)cc3)c2)nn1 | / | i | ? | / | ? | -31%
COc1ccccc1-n1cnnc1SCC(=O)c1cc(C)n(Cc2cccs2)c1C | -3% | i | 0% | 0% | 16µM* | -28%
CN(CC(=O)Nc1cccc(F)c1)C(=O)c1ccc(COc2ccccc2)cc1 | -21% | ? | -11% | 26µM* | ? | -13%
CC1CCCCC1N1CN=C(Nc2nc3ccccc3s2)NC1 (stereo not given) | -14% | i | -7% | -5% | 18µM* | -17%
CCn1cc(C(=O)Nc2ccc(C(C)C)cc2)c2cc(OC)c(OC)cc2c1=O | / | i | -27% | / | ? | -30%
COc1ccc(CCNCCC(c2ccccc2)c2ccccc2)cc1OC | -29% | ? | ? | -29% | i | 13µM*
COc1ccc(OC)c(CNc2ncnc3onc(C)c23)c1 | / | i | -13% | / | i | -16%
COCCNC(=O)CSc1nc2cc(OC)c(OC)cc2c(=O)n1Cc1ccc(OC)cc1 | 0% | i | 1% | 2% | 2.6µM* | -2%
Cc1ccccc1NC(=O)COC(=O)c1ccccc1OCC(=O)Nc1ccc(Br)cc1 | / | i | 8% | / | i | 2%
CCOC(=O)c1cccc(Nc2ncnc3ccccc23)c1 | 2%[9.24 µM] | i | 3% | -12% | 12µM* | 2%
N#CC1CCCc2c1[nH]c1ccc([N+](=O)[O-])cc21 (stereo not given) | ? | ? | 16% | -25% | i | 18%
O=C(CCCn1c(=O)c2ccccc2n(Cc2ccccc2)c1=O)NCc1ccco1 | ? | ? | 8% | ? | ? | 0%
O=C1NC(c2ccccc2O)Nc2ccccc21 (stereo not given) | 1% | i | -3% | 0% | i | -4%
SMILES | HT1080 IDH1KD tx | KB-3-1 tox | TGFb inhibitor | HT1080NT lethal | KB-V1 cytotox | HepG2 viability
CC(C)C(NC(=O)c1c(F)cccc1F)C(=O)OCN1C(=O)c2ccccc2C1=O (stereo not given) | 1% | i | -28% | 11% | i | 3%
COc1ccc(OC)c(-c2nnc3n2N=C(c2ccc(OC)c(OC4CCCC4)c2)CS3)c1 | / | 0.92µM* | ? | / | 4.6µM* | -79%
COC(=O)c1cc(NC(=O)c2c(Cl)cnn2C)cc(C(=O)OC)c1 | -9% | i | -3% | -3% | 15µM* | -64%
COc1cc(C(=O)NCCOc2cc(C)cc(C)c2)cc(OC)c1OC | 7.3µM* | 4.6µM* | -18% | 12µM* | 5.8µM* | -17%
CCCC(O)(c1ccc(CC)cc1)C(CN1CCOCC1)c1ccccc1 (stereo not given) | 21µM* | ? | ? | 33µM* | ? | -28%
COc1ccc2c(c1)c1c(c(=O)n(-c3ccc(OC)c(OC)c3)c(=O)n1Cc1ccccc1F)n2C | / | i | -20% | / | i | -9%
Cc1noc(/C=C/c2cccnc2)c1[N+](=O)[O-] | ? | 21µM* | ? | 21µM* | i | -75%
Cc1cccc(CSc2ncc(Cl)c(C(=O)Nc3sc4c(c3C#N)CCCC4)n2)c1 | / | i | 0% | / | i | 0%
CC1CCCN(C(=O)c2ccc(S(=O)(=O)N3CCC(c4nc5ccccc5s4)CC3)cc2)C1 (stereo not given) | -6%[9.24 µM] | ? | -29% | ? | ? | -23%
Cc1ccc2c(c1)c1c(c(=O)n(-c3cccc(Cl)c3)c(=O)n1CC(=O)N1CCCC1)n2C | / | i | -6% | / | i | -2%
O=C(NC1CCN(Cc2ccccc2)CC1)c1ccc2c(c1)[nH]c(=O)n2Cc1ccc(F)cc1 | -13% | ? | ? | 15µM* | i | -2%
CCn1cc(CN2CCCC(C(=O)Nc3cccc(-c4cc5ccccc5[nH]4)c3)C2)c(C)n1 (stereo not given) | ? | i | ? | 21µM* | i | -28%
O=C(CSc1nc2cc(Cl)ccc2s1)NC1CCCc2ccccc21 (stereo not given) | 3% | i | -14% | 0% | 16µM* | 1%
COc1ccc(N2CC(NC(=O)C(=O)c3c[nH]c4ccccc34)CC2=O)cc1 (stereo not given) | / | / | -15% | / | / | 13%
COc1cccc(-n2nnc3c(=O)n(Cc4ccccc4Cl)cnc32)c1 | 19% | i | -3% | 3% | 18µM* | 3%
Cc1cccc(NC(=O)CNC(=O)[C@H]2O[C@@H](n3ccc(=O)[nH]c3=O)[C@H](O)[C@@H]2O)c1C | 11% | i | 0% | 26% | i | -18%

Bioassay records deposited in PubChem by National Center for Advancing Translational Sciences (NCATS).
